From PubChem BioAssay (NCI)
About 83,000 compounds went through this panel and 20% of them were active in at least one assay; those are over-represented in the sample as a whole.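 Percent growth is the endpoint: 0 to 100 indicates growth inhibition (40 means 60% inhibition), 0 means no net growth, and negative values indicate cell death.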 Calls of active or inactive are those of the source. The calls were made as follows: active = growth percent below 10; inactive = the rest.

Legend:
Test in all cases: NCI-60 one-dose screen, 48 h (100 = growth as untreated, 0 = no growth, -100 = all killed)
Conditions in all cases: 10 µM unless noted
DU-145 prostate = tested on: DU-145 prostate
K-562 leukemia = tested on: K-562 leukemia
MALME-3M melanoma = tested on: MALME-3M melanoma
MDA-MB-231 breast = tested on: MDA-MB-231 breast
RXF 393 renal = tested on: RXF 393 renal
SF-268 CNS = tested on: SF-268 CNS
SF-295 CNS = tested on: SF-295 CNS
SF-539 CNS = tested on: SF-539 CNS
UACC-257 melanoma = tested on: UACC-257 melanoma
M14 melanoma = tested on: M14 melanoma
HCT-15 colon = tested on: HCT-15 colon
HT29 colon = tested on: HT29 colon
SNB-75 CNS = tested on: SNB-75 CNS
SNB-19 CNS = tested on: SNB-19 CNS
U251 CNS = tested on: U251 CNS
PC-3 prostate = tested on: PC-3 prostate
SK-MEL-5 melanoma = tested on: SK-MEL-5 melanoma
UACC-62 melanoma = tested on: UACC-62 melanoma
SK-MEL-28 melanoma = tested on: SK-MEL-28 melanoma
LOX IMVI melanoma = tested on: LOX IMVI melanoma

Measured: growth

COc1ccc(/C=N/Nc2cc(=O)[nH]c3ccc(C)cc23)cc1
inactive: DU-145 prostate 105% | K-562 leukemia 79.5% | MALME-3M melanoma 114% | MDA-MB-231 breast 126% | RXF 393 renal 95.4% | SF-268 CNS 115% | SF-295 CNS 96.2% | SF-539 CNS 101% | UACC-257 melanoma 105% | M14 melanoma 86.3% | HCT-15 colon 87.9% | HT29 colon 94.7% | SNB-75 CNS 108% | SNB-19 CNS 95.2% | U251 CNS 97.1% | PC-3 prostate 79.1% | SK-MEL-5 melanoma 69% | UACC-62 melanoma 89.4% | SK-MEL-28 melanoma 101%

O=c1c2cc(C(F)(F)F)ccc2sc2c(NCCCNCCO)nc3ccccc3c12
active: DU-145 prostate -71.6% | K-562 leukemia -47.1% | MDA-MB-231 breast -58.7% | SF-539 CNS -79.1% | M14 melanoma -38.9% | HCT-15 colon -67.2% | HT29 colon -41.4% | U251 CNS -60.6%
inactive: MALME-3M melanoma 75.2% | RXF 393 renal 42.6% | SF-268 CNS 36.6% | SF-295 CNS 42.7% | UACC-257 melanoma 92% | SNB-75 CNS 56.9% | SNB-19 CNS 23.2% | PC-3 prostate 23% | SK-MEL-5 melanoma 38.3% | UACC-62 melanoma 74.8% | SK-MEL-28 melanoma 55.5%

CCOC(=O)c1cn2ncnc(Oc3ccc(NC(=O)NCCN4CCN(C)CC4)c(Cl)c3)c2c1C
active: UACC-257 melanoma -15.9% | M14 melanoma -23.7%
inactive: DU-145 prostate 81.2% | K-562 leukemia 10.9% | MALME-3M melanoma 28.3% | MDA-MB-231 breast 72% | RXF 393 renal 35.8% | SF-268 CNS 81.4% | SF-295 CNS 94.8% | SF-539 CNS 78.5% | HCT-15 colon 39.6% | HT29 colon 19.7% | SNB-75 CNS 86.3% | SNB-19 CNS 87.7% | PC-3 prostate 50.5% | SK-MEL-5 melanoma 47.6% | UACC-62 melanoma 34% | LOX IMVI melanoma 66.2% | SK-MEL-28 melanoma 13.3%

COc1cccc(-c2nc(-c3ccc(NC(=O)c4ccccc4)cc3)[nH]c2-c2ccnc(Br)c2)c1
inactive: DU-145 prostate 62.2% | MALME-3M melanoma 28.7% | MDA-MB-231 breast 34.2% | SF-268 CNS 51.4% | UACC-257 melanoma 49.4% | M14 melanoma 29.6% | HT29 colon 10.2% | SNB-75 CNS 10.7% | SNB-19 CNS 33.6% | PC-3 prostate 17.6% | UACC-62 melanoma 16.4% | SK-MEL-28 melanoma 37%
active: K-562 leukemia 2.4% | RXF 393 renal -44.3% | SF-295 CNS -62.5% | SF-539 CNS -5.94% | HCT-15 colon -0.905% | SK-MEL-5 melanoma -79.6% | LOX IMVI melanoma -55.8%

COc1ccc2sc3c(NCCO)nc4ccccc4c3c(=O)c2c1
inactive: DU-145 prostate 106% | K-562 leukemia 76.7% | MALME-3M melanoma 104% | MDA-MB-231 breast 85.3% | RXF 393 renal 104% | SF-268 CNS 100% | SF-295 CNS 100% | SF-539 CNS 86.1% | UACC-257 melanoma 109% | M14 melanoma 104% | HCT-15 colon 81% | HT29 colon 101% | SNB-75 CNS 103% | SNB-19 CNS 95.4% | PC-3 prostate 91.4% | SK-MEL-5 melanoma 93.7% | UACC-62 melanoma 94.5% | LOX IMVI melanoma 88% | SK-MEL-28 melanoma 122%

CNC(=O)c1[nH]cc(-c2ccccc2)c1-c1cc(OC)c2c(c1OC)OCO2
inactive: DU-145 prostate 106% | K-562 leukemia 98.7% | MALME-3M melanoma 105% | MDA-MB-231 breast 96.2% | RXF 393 renal 94.1% | SF-268 CNS 93.6% | SF-295 CNS 106% | SF-539 CNS 102% | UACC-257 melanoma 101% | M14 melanoma 98.3% | HCT-15 colon 104% | HT29 colon 91.5% | SNB-75 CNS 70.9% | SNB-19 CNS 90.6% | PC-3 prostate 98.3% | SK-MEL-5 melanoma 105% | UACC-62 melanoma 90.8% | LOX IMVI melanoma 98.5% | SK-MEL-28 melanoma 108%

CC(=O)O.CN1[CH-]N(Cc2ccc(C#N)cc2)c2ccccc21.[Ag+]
inactive: DU-145 prostate 111% | K-562 leukemia 45.8% | MALME-3M melanoma 102% | MDA-MB-231 breast 110% | RXF 393 renal 117% | SF-268 CNS 109% | SF-295 CNS 110% | SF-539 CNS 106% | UACC-257 melanoma 81.2% | M14 melanoma 100% | HCT-15 colon 102% | HT29 colon 94.7% | SNB-19 CNS 109% | U251 CNS 97.4% | PC-3 prostate 91.1% | SK-MEL-5 melanoma 41.7% | UACC-62 melanoma 112% | LOX IMVI melanoma 91.8% | SK-MEL-28 melanoma 95.3%

CC(C)(C)NC(=O)C(OC(=O)c1cccc(Cl)c1)c1ccc(Cl)cc1 (stereo not drawn)
inactive: DU-145 prostate 103% | K-562 leukemia 92.5% | MALME-3M melanoma 103% | MDA-MB-231 breast 112% | RXF 393 renal 111% | SF-268 CNS 100% | SF-295 CNS 98.1% | SF-539 CNS 95.1% | UACC-257 melanoma 97.1% | M14 melanoma 94.1% | HCT-15 colon 103% | HT29 colon 87.6% | SNB-19 CNS 103% | U251 CNS 94.5% | PC-3 prostate 94% | SK-MEL-5 melanoma 98.2% | UACC-62 melanoma 104% | LOX IMVI melanoma 94.1% | SK-MEL-28 melanoma 105%

COc1cc(CNS(=O)(=O)c2ccc(C)cc2)ccc1OCc1cn(-c2ccccc2)nn1
inactive: DU-145 prostate 103% | K-562 leukemia 73.4% | MALME-3M melanoma 99.7% | MDA-MB-231 breast 95.4% | RXF 393 renal 99.9% | SF-268 CNS 98.2% | SF-295 CNS 93.5% | SF-539 CNS 94.6% | UACC-257 melanoma 82.3% | M14 melanoma 99.2% | HCT-15 colon 88.2% | HT29 colon 103% | SNB-19 CNS 92.3% | U251 CNS 89.1% | PC-3 prostate 86.7% | SK-MEL-5 melanoma 80.1% | UACC-62 melanoma 75.2% | LOX IMVI melanoma 94.1% | SK-MEL-28 melanoma 101%

NCCCNc1nc2ccccc2c2c(=O)c3cc(OC(F)(F)F)ccc3sc12
active: DU-145 prostate -10.7% | K-562 leukemia -34.7% | MDA-MB-231 breast -43.2% | SF-539 CNS -72% | M14 melanoma -26.4% | HCT-15 colon -78.1% | HT29 colon -32.9% | SNB-19 CNS 7.57%
inactive: MALME-3M melanoma 80.9% | RXF 393 renal 60.7% | SF-268 CNS 51% | SF-295 CNS 33.4% | UACC-257 melanoma 104% | SNB-75 CNS 58.6% | PC-3 prostate 42.9% | SK-MEL-5 melanoma 59.9% | UACC-62 melanoma 88.9% | SK-MEL-28 melanoma 84.7%

COc1c(C2CC(=O)Nc3c2c(C)nn3-c2nc3ccccc3[nH]2)cc2c(c1OC)OCO2 (stereo not drawn)
inactive: DU-145 prostate 80.2% | K-562 leukemia 15.1% | MALME-3M melanoma 86.5% | MDA-MB-231 breast 68.4% | RXF 393 renal 27.1% | SF-268 CNS 62.1% | SF-295 CNS 19.8% | SF-539 CNS 59.8% | UACC-257 melanoma 67.1% | M14 melanoma 33.3% | HCT-15 colon 37.2% | HT29 colon 20.5% | SNB-19 CNS 49.6% | U251 CNS 31.5% | PC-3 prostate 48.4% | SK-MEL-5 melanoma 31.9% | UACC-62 melanoma 55.2% | LOX IMVI melanoma 46.7% | SK-MEL-28 melanoma 44.2%

Cn1cc(-c2cc3ncnc(Nc4ccc(CC(=O)Nc5cc(C(C)(C)C)on5)cc4)c3s2)cn1
inactive: DU-145 prostate 29.9% | K-562 leukemia 11.1% | MALME-3M melanoma 43.4% | MDA-MB-231 breast 34.4% | RXF 393 renal 19.3% | SF-268 CNS 31.6% | SF-295 CNS 49.9% | SF-539 CNS 15.7% | UACC-257 melanoma 59.3% | M14 melanoma 21.1% | HCT-15 colon 18.6% | HT29 colon 27.4% | SNB-19 CNS 86.1% | U251 CNS 54.2% | PC-3 prostate 47% | SK-MEL-5 melanoma 52.1% | UACC-62 melanoma 30% | LOX IMVI melanoma 25.8% | SK-MEL-28 melanoma 44%

c1cc(-c2nnc(SSc3ncnc4nc[nH]c34)o2)ccn1
inactive: DU-145 prostate 41.5% | K-562 leukemia 17% | MALME-3M melanoma 103% | MDA-MB-231 breast 20.6% | RXF 393 renal 61.8% | SF-268 CNS 35% | SF-295 CNS 21.9% | SF-539 CNS 15.4% | UACC-257 melanoma 51.9% | HCT-15 colon 37.3% | HT29 colon 18.9% | SNB-19 CNS 93.1% | U251 CNS 72.4% | PC-3 prostate 51% | SK-MEL-5 melanoma 72.1% | UACC-62 melanoma 11.8% | SK-MEL-28 melanoma 76.2%
active: M14 melanoma 7.94% | LOX IMVI melanoma 9.77%

C/C(=C\C(=O)c1ccc(Cl)cc1)c1ccc(Cl)cc1
inactive: DU-145 prostate 113% | K-562 leukemia 106% | MALME-3M melanoma 97.5% | MDA-MB-231 breast 89.8% | RXF 393 renal 106% | SF-268 CNS 96.4% | SF-295 CNS 109% | SF-539 CNS 104% | UACC-257 melanoma 98.4% | M14 melanoma 104% | HCT-15 colon 44.6% | HT29 colon 109% | SNB-19 CNS 99.9% | U251 CNS 100% | PC-3 prostate 87.8% | SK-MEL-5 melanoma 94.1% | UACC-62 melanoma 92.8% | LOX IMVI melanoma 100% | SK-MEL-28 melanoma 111%

CCOC(=O)c1[nH]c(C)c(C(=O)OCc2ccccc2C#N)c1C
inactive: DU-145 prostate 87.2% | K-562 leukemia 25.6% | MALME-3M melanoma 66.5% | MDA-MB-231 breast 73.9% | RXF 393 renal 58.3% | SF-268 CNS 72.9% | SF-295 CNS 75.2% | SF-539 CNS 16.2% | UACC-257 melanoma 114% | M14 melanoma 58.9% | HCT-15 colon 60.8% | HT29 colon 35.1% | SNB-19 CNS 97.1% | U251 CNS 50.9% | PC-3 prostate 80.3% | SK-MEL-5 melanoma 60.3% | UACC-62 melanoma 73.6% | LOX IMVI melanoma 63.1% | SK-MEL-28 melanoma 87.1%

NCCCNc1nc2ccccc2c2c(=O)c3cc(F)cc(F)c3sc12
inactive: DU-145 prostate 73.4% | MALME-3M melanoma 73.6% | MDA-MB-231 breast 18.2% | RXF 393 renal 63.6% | SF-268 CNS 81.7% | SF-295 CNS 105% | UACC-257 melanoma 100% | HCT-15 colon 77% | SNB-19 CNS 87.1% | PC-3 prostate 73.8% | SK-MEL-5 melanoma 92.3% | UACC-62 melanoma 103% | LOX IMVI melanoma 60%
active: K-562 leukemia -42.9% | SF-539 CNS -92.3% | M14 melanoma -85.2% | HT29 colon -49.7% | U251 CNS -69.2% | SK-MEL-28 melanoma -87.1%
